Results taken from PubChem BioAssay (Tox21).
Where “and” joins values, the source holds several entries; their conditions need not be identical. Identical values can stand only once. Inconclusive results are not listed. Where a call stands in place of a potency, no number is given. Some structures have more than one record in an assay (separate samples or runs), and their calls can disagree. Calls of active or inactive are those of the source. Unless noted, calls come from the whole dose curve; as a rule, active = well fitted curve in the direction sought with a large enough effect in the repeat runs; inconclusive = weak or mixed curves; inactive = no such curve, though single readings can be large; an effect the other way counts as inactive or inconclusive.

Assays:
[1] = qHTS assay for small molecule agonists of the p53 signaling pathway (AID 651631; calls by dose curve; note: nearly all actives have a fitted effect of over 15% in size; note: potency is the fitted concentration of half-maximal effect)
Method in brief: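 Testing took place in human colorectal HCT-116 cells with stable p53RE-driven beta-lactamase. After 16 h of compound exposure at 37 °C, a FRET substrate was added and fluorescence recorded 2 h later.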

[2] = qHTS assay for small molecules that induce genotoxicity in human embryonic kidney cells expressing luciferase-tagged ATAD5 (AID 651632); note: nearly all actives have a fitted effect of over 15% in size; note: potency is the fitted concentration of half-maximal effect
Method in brief: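 Concentration-response screen for ATAD5 upregulation in HEK293T luciferase reporter cells; 16 hr treatment at 37C, then luminescence after 30 min with Amplite at room temperature.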

[3] = qHTS assay for small molecule agonists of the p53 signaling pathway - cell viability (AID 651633; calls by dose curve; note: nearly all actives have a fitted effect of over 30% in size; note: potency is the fitted concentration of half-maximal effect)
Method in brief: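 p53RE-bla cells, seeded at 4,000 per well and rested 5 h at 37 C/5% CO2, received compounds in DMSO for 16 h at 37 C. CellTiter-Glo was then added, and luminescence was read after 30 min at room temperature to gauge cytotoxicity.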

[4] = qHTS assay for small molecule disruptors of the mitochondrial membrane potential - cell viability (AID 720634; calls by dose curve;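 note: human HepG2 liver cancer cells; series mostly up to about 83 µM; nearly all actives have a fitted effect of over 20% in size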)
Method in brief: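 In this qHTS format, HepG2 cells plated overnight were pinned with compound, incubated 1 hr, and assayed for ATP luminescence with CellTiter-Glo after m-MPI dye addition.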

[5] = qHTS assay to test for compound auto fluorescence at 535 nm (green) in HepG2 cells (AID 720675)
[6] = qHTS assay to test for compound auto fluorescence at 460 nm (blue) in HEK293 cells (AID 720678)
Method in brief: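 Triamterene serves as the blue fluorophore standard. Compound signal at 405/460 nm is read in HEK293 wells (2,000 cells, 10% dialyzed FBS) after overnight treatment at 37C.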

[7] = qHTS assay to test for compound auto fluorescence at 590 nm (red) in HEK293 cells (AID 720679)
Method in brief: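 We plated HEK293 cells in 10% dialyzed FBS medium, let them adhere for 4-5 hr, then added 23 nL compound. Overnight at 37C and 5% CO2 preceded fluorescence measurement at 540/590nm.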

[8] = qHTS assay to test for compound auto fluorescence at 535 nm (green) in HEK293 cells (AID 720680)
[9] = qHTS assay to test for compound auto fluorescence at 460 nm (blue) in HEK293 cell free culture (AID 720681)
Method in brief: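 Test compounds were pinned into cell-free culture medium (DMEM with 10% FBS) and fluorescence was read directly at Ex/Em 405/460 nm. Signals were expressed as fluorescence equivalents of triamterene, with DMSO vehicle as control.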

[10] = qHTS assay to test for compound auto fluorescence at 590 nm (red) in HepG2 cell free culture (AID 720684)
Method in brief: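 Ex 540 / Em 590 nm read of compound in cell-free MEM (10% FBS). Rose Bengal sodium reference.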

[11] = qHTS assay to test for compound auto fluorescence at 460 nm (blue) in HepG2 cell free culture (AID 720685)
Method in brief: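 Cell-free plates of MEM plus 10% FBS received 23 nL compound or DMSO vehicle; blue-channel (405/460 nm) intensity scored against triamterene as reference fluorophore.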

[12] = qHTS assay to test for compound auto fluorescence at 535 nm (green) in HepG2 cell free culture (AID 720686)
[13] = qHTS assay to test for compound auto fluorescence at 460 nm (blue) in HepG2 cells (AID 720687)
Method in brief: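 Cells (2,000/well in MEM with 10% FBS) attached overnight at 37 C, then were exposed to compound or DMSO for 1 hr at 37 C, 5% CO2. Fluorescence read at Ex/Em 405/460 nm, expressed as triamterene-equivalent signal.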

[14] = molecular target: Glucocorticoid receptor (Homo sapiens) (UniProt P04150); test: qHTS assay to identify small molecule agonists of the glucocorticoid receptor (GR) signaling pathway (AID 720691; active = well fitted activation curve with a large enough effect in the signal ratio in the repeat runs, not every such curve was filed as active; the % refers to the signal ratio)
Method in brief: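 Measures GR pathway activation through a GRE-beta-lactamase reporter stably integrated in HeLa cells, with 18 h compound treatment at 37 C and fluorescence detection using a FRET substrate.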

[15] = molecular target: Glucocorticoid receptor (Homo sapiens) (UniProt P04150); test: qHTS assay to identify small molecule antagonists of the glucocorticoid receptor (GR) signaling pathway (AID 720692; active = well fitted inhibition curve with a large enough effect in the signal ratio in the repeat runs, not every such curve was filed as active; the % refers to the signal ratio; note: potency is the fitted concentration of half-maximal effect)
Method in brief: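 Tox21 10K library screened in concentration-response for blockade of dexamethasone (5 nM final)-induced GRE-bla reporter activity in HeLa cells; 18 h treatment, fluorescence read.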

[16] = qHTS assay for small molecules that induce genotoxicity in human embryonic kidney cells expressing luciferase-tagged ATAD5 - cell viability (AID 651634; calls by dose curve; note: nearly all actives have a fitted effect of over 25% in size; note: potency is the fitted concentration of half-maximal effect)
Method in brief: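 15.5 hr compound or vehicle exposure of HEK293T cells expressing luciferase-tagged ATAD5 at 37C; live-cell protease activity is read by fluorescence after 30 min of CellTiter-Fluor.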

[17] = qHTS assay to test for compound auto fluorescence at 535 nm (green) in HEK293 cell free culture (AID 720682)
Method in brief: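 DMEM + 10% FBS, cell-free; cpd or DMSO pinned in; Ex485/Em535 read; output as fluorescein-equivalent signal.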

[18] = qHTS assay to test for compound auto fluorescence at 590 nm (red) in HEK293 cell free culture (AID 720683)
Method in brief: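 Tox21 10K library compounds were pinned into cell-free DMEM with 10% FBS and fluorescence was read at excitation 540 nm. Activity is expressed as Rose Bengal sodium equivalency.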

[19] = qHTS assay to test for compound auto fluorescence at 590 nm (red) in HepG2 cells (AID 720674)
Method in brief: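 Rose Bengal sodium served as the red fluorophore standard. HepG2 monolayers (overnight attachment, MEM with 10% FBS) were exposed to test compounds for 1 hr at 37 C and read at Ex 540/Em 590 nm.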

[20] = qHTS assay for small molecule disruptors of the mitochondrial membrane potential (AID 720635); note: potency is the fitted concentration of half-maximal effect
Method in brief: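 HepG2 cells (2,000/well) attached overnight at 37C, then took compound for 1 hr at 37C, 5% CO2. Mito-MPS dye was added for 30 min; fluorescence was read at 490/535 nm (monomers) and 540/590 nm (aggregates).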

Glucocorticoid receptor (Homo sapiens), sequence (P04150 whole entry, looked up): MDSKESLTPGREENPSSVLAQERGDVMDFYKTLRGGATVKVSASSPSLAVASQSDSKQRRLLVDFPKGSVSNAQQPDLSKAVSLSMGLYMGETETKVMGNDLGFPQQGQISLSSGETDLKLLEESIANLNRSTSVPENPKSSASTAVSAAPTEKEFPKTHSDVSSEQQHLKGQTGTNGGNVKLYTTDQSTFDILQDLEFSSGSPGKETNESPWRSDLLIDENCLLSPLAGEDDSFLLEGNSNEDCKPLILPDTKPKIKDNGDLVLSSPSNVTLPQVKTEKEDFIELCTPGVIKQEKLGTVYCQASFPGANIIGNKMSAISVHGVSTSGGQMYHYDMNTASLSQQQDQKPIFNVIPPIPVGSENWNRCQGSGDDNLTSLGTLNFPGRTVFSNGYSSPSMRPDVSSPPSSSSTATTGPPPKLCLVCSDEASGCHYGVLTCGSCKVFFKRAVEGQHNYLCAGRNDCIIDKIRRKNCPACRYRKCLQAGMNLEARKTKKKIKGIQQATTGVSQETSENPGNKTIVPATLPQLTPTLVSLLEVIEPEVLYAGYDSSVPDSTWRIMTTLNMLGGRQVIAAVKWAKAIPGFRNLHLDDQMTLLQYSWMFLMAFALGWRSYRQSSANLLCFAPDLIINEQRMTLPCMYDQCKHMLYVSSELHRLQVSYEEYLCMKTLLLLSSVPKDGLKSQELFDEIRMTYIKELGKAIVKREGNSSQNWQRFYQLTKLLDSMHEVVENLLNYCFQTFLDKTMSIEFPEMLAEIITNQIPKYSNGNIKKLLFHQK

Compound	Potency [1]	Potency [2]	Potency [3]	Potency [4]	Potency [5]	outcome [6]	Potency [7]	Potency [8]	outcome [9]	Potency [10]	outcome [11]	Potency [12]	outcome [13]	Potency [14]	Potency [15]	Potency [16]	Potency [17]	Potency [18]	Potency [19]	Potency [20]
c1ccc2c(c1)Oc1ccccc1S2	inactive	inactive	inactive	inactive	inactive	inactive	inactive	inactive	inactive	inactive	inactive	inactive	inactive	inactive	inactive					
NNc1ccc(C(=O)O)cc1	inactive		inactive	inactive		inactive	inactive		inactive	inactive	inactive	inactive	inactive			inactive	inactive	inactive		
CCOC(=O)C(C#N)=C(c1ccccc1)c1ccccc1	inactive	inactive	inactive		inactive	inactive	inactive	inactive	inactive	inactive	inactive	inactive	inactive					inactive	inactive	
C#C[C@]1(O)CC[C@H]2[C@@H]3CCC4=Cc5oncc5C[C@]4(C)[C@H]3CC[C@@]21C	inactive	inactive	inactive		inactive	inactive	inactive		inactive	inactive	inactive	inactive	inactive	inactive	5.35 µM (active)	inactive				
CCOCCOCCO	inactive	inactive	inactive	inactive	inactive	inactive		inactive	inactive	inactive	inactive	inactive	inactive	inactive	inactive		inactive	inactive	inactive	
O=CCCCC=O	29.8 µM (active) and 33.2 µM (active) and 61.1 µM (active)	inactive and 59 µM (active)	inactive	inactive		inactive			inactive	inactive	inactive	inactive	inactive	inactive				inactive		
CCC(C)OC(=O)c1ccc(O)cc1 (stereo not drawn)	inactive	inactive	inactive			inactive	inactive	inactive	inactive	inactive	inactive	inactive	inactive	inactive	inactive	inactive	inactive			24.5 µM (active) and 17.2 µM (active)
CCC(C)CO (stereo not drawn)	inactive	inactive	inactive	inactive	inactive	inactive	inactive		inactive	inactive	inactive	inactive	inactive	inactive	inactive				inactive	inactive
O=C(Nc1ccc([N+](=O)[O-])cc1Cl)c1cc(Cl)ccc1O	298 nM (active) and 611 nM (active)	75 nM (active) and inactive	94.4 nM (active) and 96.9 nM (active)	inactive	inactive	inactive	inactive	inactive	inactive	inactive	inactive	inactive	inactive	inactive			inactive	inactive	inactive	
O=S(=O)(O)c1ccc(O)cc1	inactive	inactive	inactive	inactive		inactive	inactive	inactive	inactive	inactive	inactive	inactive	inactive	inactive	inactive		inactive	inactive		inactive
O=C(/C=C/c1ccccc1)OCc1ccccc1	inactive	inactive	inactive		inactive	inactive	inactive	inactive	inactive	inactive	inactive	inactive	inactive	inactive	inactive	inactive	inactive	inactive	inactive	
Cc1c(C(N)=O)cc([N+](=O)[O-])cc1[N+](=O)[O-]	inactive	inactive	inactive	inactive	inactive	inactive	inactive	inactive	inactive	inactive	inactive	inactive	inactive	inactive	inactive			inactive		
O=C(c1ccc(OCCN2CCCCC2)cc1)c1c(-c2ccc(O)cc2)sc2cc(O)ccc12	29.8 µM (active) and 68.7 µM (active) and 61.1 µM (active)		29.8 µM (active) and 61.2 µM (active) and 61.1 µM (active)	inactive	inactive	inactive	inactive	inactive	inactive	inactive	inactive	inactive	inactive				inactive	inactive		4.22 µM (active) and 1.72 µM (active) and 4.33 µM (active)
Cc1[nH]c(=O)c(C#N)cc1-c1ccncc1	inactive		inactive	inactive	inactive	inactive			inactive	inactive	inactive	inactive	inactive						inactive	
CCCCOCCOCCO	inactive	inactive	inactive	inactive	inactive	inactive			inactive	inactive	inactive	inactive	inactive	inactive	inactive		inactive	inactive		inactive
Cc1cccc(C(=O)O)c1	inactive	inactive	inactive	inactive		inactive	inactive	inactive	inactive	inactive	inactive	inactive	inactive					inactive	inactive	
C=C(C)C1CC=C(C)CC1 (stereo not drawn)	inactive	inactive	inactive			inactive	inactive		inactive	inactive	inactive	inactive	inactive			inactive		inactive	inactive	
O=CCc1ccccc1	inactive	inactive	inactive	inactive	inactive	inactive	inactive	inactive	inactive	inactive	inactive	inactive	inactive	inactive	inactive		inactive	inactive	inactive	inactive and 54.5 µM (active)
CC(=O)C1(C)CC2=C(CCCC2(C)C)CC1C (stereo not drawn)	inactive	inactive	inactive			inactive			inactive	inactive	inactive	inactive	inactive	inactive	inactive	inactive	inactive	inactive	inactive	
S=C(NC1CCCCC1)NC1CCCCC1		inactive		inactive		inactive	inactive	inactive	inactive	inactive	inactive	inactive	inactive	inactive	inactive			inactive	inactive	
COC(=O)Nc1nc2ccc(S(=O)c3ccccc3)cc2[nH]1 (stereo not drawn)		inactive	inactive	inactive	inactive	inactive		inactive	inactive	inactive	inactive	inactive	inactive	inactive	inactive	inactive		inactive		
CC(=O)O[C@]1(C(C)=O)CC[C@H]2[C@@H]3C=C(Cl)C4=CC(=O)[C@@H]5C[C@@H]5[C@]4(C)[C@H]3CC[C@@]21C			inactive		inactive	inactive			inactive	inactive	inactive	inactive	inactive					inactive	inactive	30.6 µM (active)
COc1ccccc1/C=C/C=O		inactive	inactive	inactive	inactive	inactive		inactive	inactive	inactive	inactive	inactive	inactive	inactive	inactive		inactive	inactive	inactive	inactive
O=C(/C=C/C=C/c1ccc2c(c1)OCO2)N1CCCCC1		10.9 µM (active)	inactive	inactive	inactive	inactive		inactive	inactive	inactive	inactive	inactive	inactive							
CCC(C)c1ccccc1O (stereo not drawn)		inactive	inactive	inactive	inactive	inactive	inactive	inactive	inactive	inactive	inactive	inactive	inactive	inactive	inactive	inactive		inactive		54.1 µM (active) and 30.6 µM (active)
Nc1ccc(Nc2ccccc2)cc1		inactive	inactive	inactive	inactive	inactive		inactive	inactive	inactive	inactive	inactive	inactive	inactive		inactive				
c1ccc(Nc2ccccc2)cc1		inactive	inactive	inactive		inactive	inactive	inactive	inactive	inactive	inactive	inactive	inactive			inactive		inactive	inactive	61.1 µM (active) and 19.3 µM (active)
Cc1ccc(C(=O)c2cc(O)c(O)c([N+](=O)[O-])c2)cc1		inactive	23.7 µM (active) and 54.5 µM (active)	inactive	inactive	inactive		inactive	inactive	inactive	inactive	inactive	inactive	inactive	34.7 µM (active)	30.6 µM (active)	inactive	inactive	inactive	
